Data reported in PubChem BioAssay AID1159580 (chemical genetic matrix, 2015).
Among all 5,500 compounds or so, about 2,000 (36%) were called active. Inconclusive results (about 18%) are left out. Cut-off read from the data, not from the text of the source: active = normalized growth mostly below about 0.91 (no sharp cut-off); inconclusive = no clear call, values can overlap the other calls; inactive = mostly above about 0.92. Some of the results follow.

Experiment: chemical genetic growth profiling, strain panel (AID 1159580);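 note: tested at 20 µM; growth read once vehicle control cultures reached saturation at 30 °C; 1 = growth at the plate median or of vehicle wells; lower values mean less growth of the strain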
Settings: growth OD

Measured: normalized growth

O=C1C=CC2=C3c4cc(O)c(O)cc4C[C@@]3(O)COC2=C1
inactive: S. cerevisiae deletion strains, locus YJR066W, strain TOR1, stronger effect = lower value 0.935 | S. cerevisiae deletion strains, locus YKL009W, strain mrt4, stronger effect = lower value 1.01 | S. cerevisiae deletion strains, locus YKL068W, stronger effect = lower value 1.01 | S. cerevisiae deletion strains, locus YKL085W, strain MDH1 (second series), stronger effect = lower value 1.01 | S. cerevisiae deletion strains, locus YKL085W, strain MDH1, stronger effect = lower value 1.01 | S. cerevisiae deletion strains, locus YKL160W, strain elf1, stronger effect = lower value 0.953 | S. cerevisiae deletion strains, locus YKR001C, strain vps1, stronger effect = lower value 1.02 | S. cerevisiae deletion strains, locus YKR026C, strain gcn3, stronger effect = lower value 0.983 | S. cerevisiae deletion strains, locus YKR091W, strain srl3, stronger effect = lower value 0.97 | S. cerevisiae deletion strains, locus YLL001W, strain dnm1, stronger effect = lower value 0.976 | S. cerevisiae deletion strains, locus YLL026W, stronger effect = lower value 0.986 | S. cerevisiae deletion strains, locus YLL041C, strain sdh2, stronger effect = lower value 0.976 | S. cerevisiae deletion strains, locus YLR027C, strain aat2, stronger effect = lower value 0.979 | S. cerevisiae deletion strains, locus YLR039C, strain RIC1, stronger effect = lower value 1.07 | S. cerevisiae deletion strains, locus YLR058C, strain SHM2, stronger effect = lower value 0.997 | S. cerevisiae deletion strains, locus YLR102C, strain apc9, stronger effect = lower value 0.992 | S. cerevisiae deletion strains, locus YLR113W, strain HOG1, stronger effect = lower value 1.08 | S. cerevisiae deletion strains, locus YLR221C, strain rsa3, stronger effect = lower value 0.991 | S. cerevisiae deletion strains, locus YLR258W, strain gsy2, stronger effect = lower value 0.971 | S. cerevisiae deletion strains, locus YLR262C, strain YPT6 (second series), stronger effect = lower value 0.976 | S. cerevisiae deletion strains, locus YLR262C, strain YPT6, stronger effect = lower value 1.08 | S. cerevisiae deletion strains, locus YLR268W, strain sec22, stronger effect = lower value 1.03 | S. cerevisiae deletion strains, locus YLR320W, strain mms22, stronger effect = lower value 0.995 | S. cerevisiae deletion strains, locus YLR342W, strain FKS1, stronger effect = lower value 0.985 | S. cerevisiae deletion strains, locus YLR357W, strain rsc2, stronger effect = lower value 0.912 | S. cerevisiae deletion strains, locus YLR370C, strain arc18, stronger effect = lower value 0.987 | S. cerevisiae deletion strains, locus YLR371W, strain rom2, stronger effect = lower value 0.989 | S. cerevisiae deletion strains, locus YLR384C, strain iki3, stronger effect = lower value 0.971 | S. cerevisiae deletion strains, locus YLR418C, strain cdc73, stronger effect = lower value 0.991 | S. cerevisiae deletion strains, locus YML016C, strain PPZ1, stronger effect = lower value 0.996 | S. cerevisiae deletion strains, locus YML032C, strain rad52, stronger effect = lower value 1.02 | S. cerevisiae deletion strains, locus YML120C, strain ndi1, stronger effect = lower value 0.983 | S. cerevisiae deletion strains, locus YML124C, strain tub3, stronger effect = lower value 1 | S. cerevisiae deletion strains, locus YMR058W, strain fet3, stronger effect = lower value 0.941 | S. cerevisiae deletion strains, locus YMR078C, strain ctf18, stronger effect = lower value 0.996 | S. cerevisiae deletion strains, locus YMR125W, strain sto1, stronger effect = lower value 0.954 | S. cerevisiae deletion strains, locus YMR129W, stronger effect = lower value 1 | S. cerevisiae deletion strains, locus YMR205C, strain PFK2, stronger effect = lower value 0.98 | S. cerevisiae deletion strains, locus YMR223W, strain ubp8, stronger effect = lower value 0.975 | S. cerevisiae deletion strains, locus YMR231W, strain pep5, stronger effect = lower value 0.957 | S. cerevisiae deletion strains, locus YMR307W, strain GAS1, stronger effect = lower value 0.991 | S. cerevisiae deletion strains, locus YNL067W, strain RPL9B, stronger effect = lower value 0.994 | S. cerevisiae deletion strains, locus YNL071W, strain lat1, stronger effect = lower value 0.982 | S. cerevisiae deletion strains, locus YNL128W, strain TEP1, stronger effect = lower value 0.998 | S. cerevisiae deletion strains, locus YNL153C, strain GIM3, stronger effect = lower value 0.963 | S. cerevisiae deletion strains, locus YNL183C, strain NPR1, stronger effect = lower value 0.971 | S. cerevisiae deletion strains, locus YNL209W, strain ssb2, stronger effect = lower value 0.987 | S. cerevisiae deletion strains, locus YNL233W, strain BNI4, stronger effect = lower value 0.992 | S. cerevisiae deletion strains, locus YNL248C, strain rpa49, stronger effect = lower value 0.969 | S. cerevisiae deletion strains, locus YNL250W, strain rad50, stronger effect = lower value 0.954 | S. cerevisiae deletion strains, locus YNL271C, strain bni1, stronger effect = lower value 0.982 | S. cerevisiae deletion strains, locus YNL298W, strain CLA4, stronger effect = lower value 0.996 | S. cerevisiae deletion strains, locus YNL307C, strain MCK1, stronger effect = lower value 1 | S. cerevisiae deletion strains, locus YNL322C, strain KRE1 (second series), stronger effect = lower value 0.971 | S. cerevisiae deletion strains, locus YNL322C, strain KRE1, stronger effect = lower value 1.01 | S. cerevisiae deletion strains, locus YNR049C, strain mso1, stronger effect = lower value 0.977 | S. cerevisiae deletion strains, locus YNR052C, strain pop2, stronger effect = lower value 0.967 | S. cerevisiae deletion strains, locus YOL012C, strain htz1 0.978 | S. cerevisiae deletion strains, locus YOL147C, strain pex11, stronger effect = lower value 0.998 | S. cerevisiae deletion strains, locus YOR001W, strain rrp6, stronger effect = lower value 0.968 | S. cerevisiae deletion strains, locus YOR061W, strain CKA2, stronger effect = lower value 1.01 | S. cerevisiae deletion strains, locus YOR069W, strain VPS5, stronger effect = lower value 0.993 | S. cerevisiae deletion strains, locus YOR070C, strain gyp1, stronger effect = lower value 0.967 | S. cerevisiae deletion strains, locus YOR080W, strain dia2, stronger effect = lower value 0.979 | S. cerevisiae deletion strains, locus YOR083W, strain WHI5, stronger effect = lower value 0.959 | S. cerevisiae deletion strains, locus YOR106W, strain vam3, stronger effect = lower value 0.931 | S. cerevisiae deletion strains, locus YOR136W, strain idh2, stronger effect = lower value 0.998 | S. cerevisiae deletion strains, locus YOR144C, strain elg1, stronger effect = lower value 1.01 | S. cerevisiae deletion strains, locus YOR184W, strain ser1, stronger effect = lower value 1.08 | S. cerevisiae deletion strains, locus YOR231W, strain MKK1, stronger effect = lower value 1.02 | S. cerevisiae deletion strains, locus YOR265W, strain rbl2, stronger effect = lower value 0.986 | S. cerevisiae deletion strains, locus YOR270C, strain vph1, stronger effect = lower value 1.01 | S. cerevisiae deletion strains, locus YOR290C, strain snf2, stronger effect = lower value 0.946 | S. cerevisiae deletion strains, locus YOR316C, strain cot1, stronger effect = lower value 1 | S. cerevisiae deletion strains, locus YPL051W, strain arl3, stronger effect = lower value 0.968 | S. cerevisiae deletion strains, locus YPL055C, strain LGE1, stronger effect = lower value 1.04 | S. cerevisiae deletion strains, locus YPL078C, strain atp4, stronger effect = lower value 0.992 | S. cerevisiae deletion strains, locus YPL106C, strain sse1, stronger effect = lower value 0.944 | S. cerevisiae deletion strains, locus YPL240C, strain hsp82, stronger effect = lower value 0.99 | S. cerevisiae deletion strains, locus YPL241C, strain CIN2, stronger effect = lower value 1.01 | S. cerevisiae deletion strains, locus YPL256C, strain CLN2, stronger effect = lower value 1 | S. cerevisiae deletion strains, locus YPR119W, strain clb2, stronger effect = lower value 0.996 | S. cerevisiae deletion strains, locus YPR141C, strain kar3, stronger effect = lower value 0.993 | S. cerevisiae deletion strains, locus YPR163C, strain tif3, stronger effect = lower value 1 | S. cerevisiae deletion strains, locus YPR167C, strain met16, stronger effect = lower value 0.978 | S. cerevisiae deletion strains, strain wtn01, stronger effect = lower value 1.03 | S. cerevisiae strains, strain wild type, stronger effect = lower value 1.03
